Data as given in PubChem BioAssay AID1159580 (chemical genetic matrix, 2015).
Several values for one entry are separate records, joined by “and”; a condition that tells them apart may be missing. Equal entries are not always repeated. Among all 5,500 compounds or so, about 2,000 (36%) were called active. Inconclusive results (about 18%) are left out. Cut-off read from the data, not from the text of the source: active = normalized growth mostly below about 0.91 (no sharp cut-off); inconclusive = no clear call, values can overlap the other calls; inactive = mostly above about 0.92. Some of the results follow.

Experiment: chemical genetic growth profiling, strain panel (AID 1159580);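 note: tested at 20 µM; growth read once vehicle control cultures reached saturation at 30 °C; 1 = growth at the plate median or of vehicle wells; lower values mean less growth of the strain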
Details: S. cerevisiae deletion strains, growth OD

Measured: normalized growth

CC(=O)Oc1cccc2c1C(=O)c1c(OC(C)=O)cc(C(=O)O)cc1C2=O
active: locus YAL026C, strain drs2, hits give low values 0.896 | locus YBL061C, strain skt5, hits give low values 0.915 | locus YBR231C, strain swc5, hits give low values 0.874 | locus YCL029C, strain bik1, hits give low values 0.585 | locus YCL061C, strain MRC1, hits give low values 0.896 | locus YDL192W, strain arf1, hits give low values 0.175 | locus YDR069C, strain doa4, hits give low values 0.865 | locus YDR101C, strain arx1, hits give low values 0.438 | locus YDR297W, strain sur2, hits give low values 0.913 | locus YDR318W, strain mcm21, hits give low values 0.32 | locus YDR388W, hits give low values 0.171 | locus YDR502C, strain sam2, hits give low values 0.341 | locus YER015W, strain faa2, hits give low values 0.92 | locus YER110C, hits give low values 0.643 | locus YER155C, strain BEM2 (second series), hits give low values 0.858 | locus YGL086W, strain mad1, hits give low values 0.337 | locus YGL167C, strain pmr1, hits give low values 0.906 | locus YGL240W, strain doc1, hits give low values 0.832 | locus YGR135W, strain pre9, hits give low values 0.3 | locus YGR252W, strain gcn5, hits give low values 0.33 | locus YHR079C, strain IRE1 (second series), hits give low values 0.481 | locus YHR094C, strain hxt1, hits give low values 0.476 | locus YHR200W, strain rpn10, hits give low values 0.354 | locus YIR030C, strain dcg1, hits give low values 0.456 | locus YJL092W, strain hpr5, hits give low values 0.916 | locus YJL095W, strain BCK1 (second series), hits give low values 0.909 | locus YJL164C, strain tpk1, hits give low values 0.875 | locus YJL166W, strain qcr8, hits give low values 0.871 | locus YJL168C, strain set2, hits give low values 0.545
inactive: locus YAL013W, strain DEP1, hits give low values 1 | locus YAL021C, strain ccr4, hits give low values 0.969 | locus YAL030W, strain snc1, hits give low values 0.93 | locus YBR009C, strain hhf1, hits give low values 0.919 | locus YBR021W, strain FUR4, hits give low values 0.994 | locus YBR023C, strain chs3, hits give low values 0.918 | locus YBR171W, strain sec66, hits give low values 0.957 | locus YBR229C, strain ROT2, hits give low values 1.01 | locus YBR279W, strain paf1, hits give low values 0.972 | locus YCL011C, strain gbp2, hits give low values 0.923 | locus YCL016C, strain dcc1, hits give low values 0.946 | locus YCL069W, strain vba3, hits give low values 0.951 | locus YCR088W, strain abp1, hits give low values 0.929 | locus YDL005C, strain med2, hits give low values 0.943 | locus YDL035C, strain GPR1, hits give low values 1.01 | locus YDL040C, strain nat1, hits give low values 0.961 | locus YDL074C, strain BRE1, hits give low values 1.03 | locus YDL101C, strain DUN1, hits give low values 1.01 | locus YDL134C, strain PPH21, hits give low values 1.02 | locus YDL185W, strain tfp1, hits give low values 0.993 | locus YDR001C, strain nth1, hits give low values 0.93 | locus YDR137W, strain rgp1, hits give low values 0.97 | locus YDR150W, strain NUM1, hits give low values 1 | locus YDR159W, strain sac3, hits give low values 0.9 | locus YDR162C, strain NBP2, hits give low values 0.99 | locus YDR195W, strain ref2 0.991 | locus YDR334W, strain swr1, hits give low values 0.957 | locus YDR335W, strain msn5, hits give low values 0.949 | locus YDR392W, strain spt3, hits give low values 0.84 | locus YEL003W, strain gim4, hits give low values 0.954 | locus YEL037C, strain rad23, hits give low values 0.962 | locus YEL061C, strain CIN8 (second series), hits give low values 0.932 | locus YEL061C, strain CIN8, hits give low values 0.992 | locus YER016W, strain bim1, hits give low values 0.945 | locus YER111C, strain swi4, hits give low values 0.963 | locus YER155C, strain BEM2, hits give low values 1.01 | locus YER167W, strain BCK2, hits give low values 1 | locus YFR010W, strain ubp6, hits give low values 0.943 | locus YGL078C, strain dbp3, hits give low values 1 | locus YGL173C, strain kem1, hits give low values 0.929 | locus YGL227W, strain vid30, hits give low values 0.962 | locus YGL248W, strain PDE1, hits give low values 1.01 | locus YGL253W, strain hxk2, hits give low values 0.932 | locus YGR078C, strain PAC10, hits give low values 1 | locus YGR229C, strain SMI1, hits give low values 1.02 | locus YHR013C, strain ard1, hits give low values 0.991 | locus YHR027C, strain rpn1, hits give low values 0.942 | locus YHR030C, strain SLT2, hits give low values 0.999 and 0.943 | locus YHR079C, strain IRE1, hits give low values 0.964 | locus YHR129C, strain ARP1, hits give low values 1.01 | locus YHR142W, strain chs7, hits give low values 0.939 | locus YIL066C, strain RNR3, hits give low values 1.02 | locus YIL073C, strain SPO22, hits give low values 0.995 | locus YIL125W, strain kgd1, hits give low values 1 | locus YJL095W, strain BCK1, hits give low values 0.994 and 0.953 | locus YJL115W, strain asf1, hits give low values 0.939 | locus YJL129C, strain trk1, hits give low values 1 | locus YJL134W, strain LCB3, hits give low values 1.01 | locus YJL154C, strain vps35, hits give low values 0.953 | locus YJL187C, strain SWE1 (second series), hits give low values 1.01 | locus YJL187C, strain SWE1, hits give low values 0.931 | locus YJR043C, strain POL32, hits give low values 0.998 | locus YJR066W, strain TOR1, hits give low values 0.902
